In the library only some 9.4% were active in any assay of this set; here they are far more common.
ALDH1A1 inh – blocks purified human ALDH1A1 activity; AID 1030; Potency, µM (top dose mostly 75.3 µM), for the others: at the top dose activity, negative = inhibition, most hits filed as inhibitors; hit rate 7.3% among 220,000; P00352; Purified ALDH1A1, NADH fluorescence, propionaldehyde substrate; active = well fitted inhibition curve with a large enough effect, not every such curve was filed as active; inconclusive = small, poorly fitted or top-dose-only effect, or another doubt; inactive = no such curve, though single readings can be large or run the other way;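 note: potency is the fitted concentration of half-maximal effect; plate controls were no enzyme wells and a reference inhibitor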
Target sequence (P00352 whole entry, looked up): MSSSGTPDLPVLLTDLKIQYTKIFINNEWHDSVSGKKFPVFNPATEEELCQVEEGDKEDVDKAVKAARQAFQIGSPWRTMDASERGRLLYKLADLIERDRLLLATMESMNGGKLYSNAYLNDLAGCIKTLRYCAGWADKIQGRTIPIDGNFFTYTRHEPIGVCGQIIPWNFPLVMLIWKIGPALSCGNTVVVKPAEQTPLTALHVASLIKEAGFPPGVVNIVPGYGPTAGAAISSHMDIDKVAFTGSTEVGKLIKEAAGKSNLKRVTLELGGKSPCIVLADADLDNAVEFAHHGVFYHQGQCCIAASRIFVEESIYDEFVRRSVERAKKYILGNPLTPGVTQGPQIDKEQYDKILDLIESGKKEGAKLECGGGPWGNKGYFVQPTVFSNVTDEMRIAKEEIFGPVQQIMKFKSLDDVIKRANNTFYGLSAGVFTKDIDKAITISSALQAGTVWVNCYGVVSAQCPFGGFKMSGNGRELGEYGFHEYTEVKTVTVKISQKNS
IMPase Li cell – cell-permeable IMPase inhibitors with lithium potentiation; hit rate 0.35% among 210,000; Potency, µM (highest dose often 59.4 µM), inactives show top-dose activity, negative = IMPase inhibition, usual class: inhibitors; CHO-M1 cells, IP1 TR-FRET (IP-One), carbachol + lithium;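 note: IP1 builds up when IMPase is blocked and the TR-FRET signal falls; potency is the fitted concentration of half-maximal effect; plate controls were basal vehicle for no effect and high inhibitor control for full effect; nearly all actives have a fitted effect of over 50% in size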
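Steps: plate 2000 CHO-M1 cells per well and culture 16–30 h; add compound and lithium; incubate 30 min, 37C; add d2-IP1 tracer and Eu cryptate anti-IP1 antibody in lysis buffer; read after 10 min at room temperature.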
HPGD block – blocks human HPGD enzyme activity; P15428; purified HPGD, NADH fluorescence kinetic, PGE2 substrate; Potency, µM, for inactives: top-dose activity change, negative = inhibition, actives largely listed as inhibitors; hit rate 4.3% among 150,000; AID 894; active = well fitted inhibition curve with a large enough effect, not every such curve was filed as active; inconclusive = small, poorly fitted or top-dose-only effect, or another doubt; inactive = no such curve, though single readings can be large or run the other way; note: potency is the fitted concentration of half-maximal effect; % is set by controls: 0 for no effect and ±100 for the full control effect
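NADH formation kinetics: reaction with 30 uM PGE2 and 1 mM NAD+ (final), 20 nM enzyme, Tris-HCl pH 8 with Tween 20, after 15 min compound preincubation at room temperature. Fluorescence change, last versus first of five reads.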
HTT ATP protect – protects HTT-Q103 PC12 cells, measured by ATP. PC12 HTT-Q103 induced, cytoprotection, ATP luminescence, 40 h. Potency, µM (doses to about 56.4 µM), for inactives: cytoprotection (ATP increase), actives largely listed as activators. hit rate 0.14% among 230,000. AID 1471; note: potency is the fitted concentration of half-maximal effect; % of control where 0% means no effect; nearly all actives have a fitted effect of over 45% in size
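Compounds were screened for protection of PC12 cells against cell death after tebufenozide induction (100 nM final) of mutant Huntingtin exon 1 (Q103) fused to GFP.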
IMPase cell inh – membrane-permeable compound that blocks inositol monophosphatase; 120,000 tested, under 10 active; P97697; CHO-M1 cells, IP1 accumulation, HTRF TR-FRET ratio; AID 901; inhibition (IP1 accumulation), % at 46.1 µM; active = well fitted curve in the direction sought with a large enough effect in the signal ratio, not every such curve was filed as active; inconclusive = small, poorly fitted or top-dose-only effect, or a change in a side signal; inactive = no such curve, though single readings can be large or run the other way; the % refers to the signal ratio;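 note: cells stimulated with carbachol in lithium chloride buffer; plate controls were DMSO basal wells for no effect and reference inhibitor wells for full effect; higher means more IMPase inhibition seen as more IP1 and lower FRET ratio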
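Elevated IP1 in lysates lowers TR-FRET signal (665/620 ratio and 620 channel reported). Cells were CHO-M1, given carbachol (50 uM as added) plus 50mM LiCl, pH 7.4, 30 min, 37C; compounds titrated up to 46 uM; AC50 by Hill equation.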
HTT aggregate – mutant huntingtin aggregation inhibition; PC12 HttQ103-GFP aggregates, Acumen cytometry, 40 h; hit rate 1.1% among 220,000; Potency, µM (titrated, usually from 46.1 µM), inactives show at the highest dose activity change, negative = inhibition, hits mostly inhibitors; note: potency is the fitted concentration of half-maximal effect; % is set by controls: 0 for no effect and ±100 for the full control effect; nearly all actives have a fitted effect of over 60% in size
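Multiplexed with ATP-based cell death, this channel scores GFP aggregates in PC12 cells expressing inducible HTTex1-Q103-GFP. Induction used 100 nM tebufenozide; compounds were tested in concentration series.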
An asterisk follows results filed as active; ? = inconclusive; . = no result shown; [ ] = another dose, or the depositor's remark. Unless noted, calls come from the whole dose curve; as a rule, active = well fitted curve in the direction sought with a large enough effect; inconclusive = small, poorly fitted or top-dose-only effect, or another doubt; inactive = no such curve, though single readings can be large; an effect the other way counts as inactive or inconclusive.

SMILES | ALDH1A1 inh | IMPase Li cell | HPGD block | HTT ATP protect | IMPase cell inh | HTT aggregate
CCN1C(=O)c2cccc3c(NC(=O)C4CCCCC4)ccc1c23 | 3.98µM* | . | . | -20.6% | 27.0 | -1.1%
Cc1c(C(=O)NN)[nH]c2ccc([N+](=O)[O-])cc12 | 7.94µM* | . | . | 23.6%[10 µM] | . | 3.3%[9.22 µM]
CN(C(=O)CSc1nc2cc(Cl)ccc2c(=O)n1Cc1ccco1)C1CCS(=O)(=O)C1 (stereo not drawn) | ? | 24.4% | . | -19.7% | . | -7.0%
CCCCC(=O)Nc1cccc(-c2cn3ccccc3n2)c1 | 28.2µM* | . | . | 0.7% | 0.0 | 18.5%
CS(=O)(=O)N(CC(=O)NCCSCc1c(F)cccc1Cl)c1ccc2c(c1)OCO2 | 2.51µM* | 32.7%[38.3 µM] | -12.6% | 0.9%[10 µM] | 2.4 | -24.1%
O=C(CSC1=NCCS1)N1CCCCCC1 | 5.5% | -2.3%[38.3 µM] | 28.2µM* | -0.9% | -6.1 | 12.6%
COc1ccc(/C=N/NC(=O)CSc2nnc(C)n2-c2ccccc2)c(OC)c1OC | 3.4% | -1.2%[38.3 µM] | 6.1% | 3.9% | 3.6 | -12.1%
CCC(SC1=N/C(=C/c2ccccc2)C(=O)N1c1ccccc1)C(=O)Nc1cc(C)on1 (stereo not drawn) | 17.8µM* | 8.3% | ? | -0.3%[10 µM] | 6.8 | 5.0%
Cc1ccc(S(=O)(=O)NNc2ccccc2)cc1 | 5.62µM* | -7.8%[38.3 µM] | 5.01µM* | -6.7%[10 µM] | 8.5 | 27.1%
CCc1ccc(CNc2ccc(O)cc2)cc1 | 7.94µM* | 99.3%[38.3 µM] | 22.4µM* | -6.2% | 29.5 | -2.5%
COc1ccc(CNC(=O)c2cc3c(C)nc4ccccc4c3o2)c(OC)c1 | 9.7% | 13.8%[38.3 µM] | 14.2% | 6.6% | 7.8 | 3.98µM*
CN1CCN(C(=O)CCCOc2cc(=O)n(C)c3ccccc23)CC1 | 5.2% | 16.7%[38.3 µM] | -6.3% | 6.7% | -7.1 | 6.8%
O=C(O)C[C@H]1OCC=C2C[N@@+]3([O-])CC[C@]45c6ccccc6N[C@@H]4[C@@H]1[C@H]2C[C@H]53 | 15.2%[13.5 µM] | 13.9% | -11.0% | -14.2%[10 µM] | . | .
COc1ccccc1N1CCN(/N=C/c2cc(OC)c(O)c(OC)c2)CC1 | 15.8µM* | 26.1% | ? | 14.5%[10 µM] | . | -14.0%
CC(C)(O)[C@@H]1CCC[N+]2(C)CCCC[C@H]12 (stereo partly drawn) | 12.6% | 16.2% | -4.4% | -0.6% | . | .
Cc1[nH]nc2c1C(c1ccoc1)C(C#N)=C(N)O2 (stereo not drawn) | -1.5% | -3.1%[38.3 µM] | 0.3% | -2.1% | 6.7 | -11.4%
CCc1ccc(C(O)(c2ccccc2OC)C(CN2CCOCC2)c2ccccc2)cc1 (stereo not drawn) | 4.7% | 17.9% | . | -104.1% | . | 11.2µM*
CC1=Nn2c(nnc2C2CCCCC2)SC1 | ? | 11.9%[38.3 µM] | 28.2µM* | -4.8% | 6.3 | -14.4%
COc1ccc(-c2csc(C3=C(O)CN(Cc4ccc(Cl)cc4)C3=N)n2)cc1OC | 6.8% | 27.5%[38.3 µM] | -4.0% | -2.7% | -0.6 | ?
CC(=O)Nc1ccc(NC(=O)CCNS(=O)(=O)c2cccc3nsnc23)cc1 | 12.6µM* | -0.1% | . | -25.3% | . | 0.1%
O=C(O)CCSc1nnc(COc2cccc3ccccc23)n1-c1cccc(Cl)c1 | 2.6% | -6.2% | . | . | . | 16.0%
CCN(c1cccc(C)c1)c1ncnc2nc[nH]c12 | 7.0% | 21.0%[38.3 µM] | -11.0% | 0.4%[10 µM] | 2.2 | 8.91µM*
COCc1nnc(NC(=O)c2cc(Cl)ccc2OC)s1 | ? | 12.8%[38.3 µM] | ? | 15.4%[10 µM] | 1.5 | -0.1%
CC(=O)NC(c1ccco1)c1ccc2cccnc2c1O (stereo not drawn) | -1.7% | 1.1%[38.3 µM] | -0.5% | -27.0% | 6.7 | 3.55µM*

Screens (PubChem)
